# Where a name gives a salt, the structure may show the parent alone. ± gives the standard deviation of the averaged measurements.
# Test system: Danio rerio Tg(wt1b:EGFP) embryo, pronephros
# Test: glomerular width (mean of left and right), fold change vs DMSO control; higher = wider glomerulus
# Details: 25 µM; exposure: 24-48 hpf
# How it was run: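 Dechorionated Tg(wt1b:EGFP) zebrafish embryos were kept from 24 to 48 hpf at 28.5°C in HEPES-buffered E3 containing 0.003% PTU, 0.5% DMSO and 25 μM compound. The pronephroi were then imaged from the dorsal side in agarose-filled 96-well plates at 470 nm with 10 z-slices, and 16 reference points were placed by hand on maximum projections in Fiji so that a macro could calculate distances and angles. Values lying more than 2 SD from the mean of a feature were discarded. Every feature is given as a fold change against the mean of DMSO-treated embryos from the same day.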
row,Compound,glomerular width
1,NC1CCN(c2nc3c(cc2F)c(=O)c(C(=O)O)cn3-c2ccc(F)cc2F)C1 (stereo unspecified) [Tosufloxacin hydrochloride],1.07 ± 0.074
2,CC(C)NCC(O)COc1ccc(CCOCC2CC2)cc1 (stereo unspecified) [Betaxolol hydrochloride],1 ± 0.065
3,O=C1CCC(N2C(=O)c3ccccc3C2=O)C(=O)N1 (stereo unspecified) [Thalidomide],1.21 ± 0.078
4,O=c1[nH]c(=O)n([C@H]2C[C@H](O)[C@@H](CO)O2)cc1I [Idoxuridine],1.05 ± 0.017
5,CNC(C)CCC=C(C)C (stereo unspecified) [Isometheptene mucate],0.958 ± 0.039
6,O=C(O)c1cc(-c2ccc(F)cc2F)ccc1O [Diflunisal],0.881 ± 0.022

# Test system: Danio rerio Tg(wt1b:EGFP) embryo, pronephros
# Test: fraction of imaged embryos annotated as normal kidney; higher = less nephrotoxic; extreme values may be limits of the assay
# Details: 25 µM; exposure: 24-48 hpf
# How it was run: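 From 24 to 48 hpf at 28.5°C, dechorionated Tg(wt1b:EGFP) zebrafish embryos in 12-well plates were kept in 5 mM HEPES-buffered E3 with 0.003% PTU, 0.5% DMSO and 25 μM compound. Pronephroi were imaged by widefield fluorescence at 470 nm and judged by eye from maximum projections. Reported is the proportion of embryos per treatment in the normal-kidney category.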
row,Compound,fraction of imaged embryos annotated as normal kidney
1,CC(Oc1c(Cl)cccc1Cl)C1=NCCN1 (stereo unspecified) [Lofexidine],0.833
2,CCC(=O)[C@@]1(C)[C@H](C)C[C@H]2[C@@H]3CCC4=CC(=O)C=C[C@]4(C)[C@H]3[C@@H](O)C[C@@]21C [Rimexolone],0.333
3,CC(=O)Oc1cc(C(F)(F)F)ccc1C(=O)O [Triflusal],0.917
4,COC(=O)[C@@H]1[C@H]2C[C@H]3c4[nH]c5ccccc5c4CCN3C[C@@H]2CC[C@@H]1O [Yohimbine hydrochloride],0.727
5,COc1cc([S+](C)[O-])ccc1-c1nc2cccnc2[nH]1 (stereo unspecified) [Sulmazole],0.833
6,N=C(N)N/N=C/c1c(Cl)cccc1Cl [Guanabenz acetate],1
7,CC1CC(OC(=O)c2ccccc2O)CC(C)(C)C1 (stereo unspecified) [Homosalate],0.667
8,CCC(=O)O[C@@H](O[P@](=O)(CCCCc1ccccc1)CC(=O)N1C[C@H](C2CCCCC2)C[C@H]1C(=O)O)C(C)C [Fosinopril],0.7
9,Nc1nc(NC2CC2)c2ncn([C@H]3C=C[C@@H](CO)C3)c2n1 [Abacavir Sulfate],0.9
10,CC(C)(C#N)c1cc(Cn2cncn2)cc(C(C)(C)C#N)c1 [Anastrozole],0.75
11,CCCc1cc(C(N)=S)ccn1 [Prothionamide],0.917
12,CCn1cc(C(=O)O)c(=O)c2cnc(N3CCNCC3)nc21 [Pipemidic acid],0.75
13,CC[C@H]1OC(=O)[C@H](C)[C@@H](O[C@H]2C[C@@](C)(OC)[C@@H](O)[C@H](C)O2)[C@H](C)[C@@H](O[C@@H]2O[C@H](C)C[C@H](N(C)C)[C@H]2O)[C@](C)(O)C[C@@H](C)C(=O)[C@H](C)[C@@H](O)[C@]1(C)O [Erythromycin],0.818
14,C[C@H](CCC(=O)O)[C@H]1CC[C@H]2[C@@H]3[C@H](O)C[C@@H]4C[C@H](O)CC[C@]4(C)[C@H]3CC[C@]12C [Chenodiol],0.333
15,Nc1nc(=O)c2nc(CNc3ccc(C(=O)N[C@@H](CCC(=O)O)C(=O)O)cc3)cnc2[nH]1 [Folic acid],0.636
16,C[C@H](Cc1cc2c(c(C(N)=O)c1)N(CCCO)CC2)NCCOc1ccccc1OCC(F)(F)F [Silodosin],0.917
17,COCCCOc1ccnc(C[S+]([O-])c2nc3ccccc3[nH]2)c1C (stereo unspecified) [Rabeprazole Sodium salt],0.75
18,CC(C)NCC(O)c1ccc2ccccc2c1 (stereo unspecified) [Pronethalol hydrochloride],0.833
19,CCCC(CCC)C(=O)O [Valproic acid],0.0833
20,CCN(CC)CCOC(=O)C1(C2CCCCC2)CCCCC1 [Dicyclomine hydrochloride],0.727

row,Compound,fraction of imaged embryos annotated as normal kidney
1,CC1(C)NC(=O)N(c2ccc([N+](=O)[O-])c(C(F)(F)F)c2)C1=O [Nilutamide],0.667
2,CCOC(=O)[C@@](C)(N)Cc1ccc(O)c(O)c1 [Methyldopate hydrochloride],0.667
3,O=C1C(O)=C([C@H]2CC[C@H](c3ccc(Cl)cc3)CC2)C(=O)c2ccccc21 [Atovaquone],0.917
4,CCCSc1ccc2[nH]c(NC(=O)OC)nc2c1 [Albendazole],0
5,Cc1ccc(N(CC2=NCCN2)c2cccc(O)c2)cc1 [Phentolamine hydrochloride],0.667
6,CCN(CC)CCOCCOC(=O)C1(c2ccccc2)CCCC1 [Carbetapentane citrate],0.75
7,O=C(NCCNCC(O)COc1ccc(O)cc1)N1CCOCC1 (stereo unspecified) [Xamoterol hemifumarate],1
8,C[N+]1(CCCCC[N+]2(C)CCCC2)CCCC1 [Pentolinium bitartrate],0.75
9,CCCc1nc2c(C)cc(-c3nc4ccccc4n3C)cc2n1Cc1ccc(-c2ccccc2C(=O)O)cc1 [Telmisartan],0.75
10,C[C@H](CCC(=O)O)[C@H]1CC[C@H]2[C@@H]3C(=O)C[C@@H]4CC(=O)CC[C@]4(C)[C@H]3CC(=O)[C@]12C [Dehydrocholic acid],0.833
11,O=C(O)CCNC(=O)c1ccc(/N=N/c2ccc(O)c(C(=O)O)c2)cc1 [Balsalazide Sodium],0.833
12,Nc1ccc(S(=O)(=O)Nc2ccc(Cl)nn2)cc1 [Sulfachloropyridazine],0.75
13,CC(C)NC(=N)NC(=N)Nc1ccc(Cl)cc1 [Proguanil hydrochloride],0.917
14,O=C1CC[C@@H](C(=O)N2CSC[C@H]2C(=O)O)N1 [Pidotimod],0.917
15,NC1CCN(c2nc3c(cc2F)c(=O)c(C(=O)O)cn3-c2ccc(F)cc2F)C1 (stereo unspecified) [Tosufloxacin hydrochloride],0.833
16,CC(C)NCC(O)COc1ccc(CCOCC2CC2)cc1 (stereo unspecified) [Betaxolol hydrochloride],1
17,O=C1CCC(N2C(=O)c3ccccc3C2=O)C(=O)N1 (stereo unspecified) [Thalidomide],0.917
18,O=c1[nH]c(=O)n([C@H]2C[C@H](O)[C@@H](CO)O2)cc1I [Idoxuridine],0.667
19,CNC(C)CCC=C(C)C (stereo unspecified) [Isometheptene mucate],0.917
20,O=C(O)c1cc(-c2ccc(F)cc2F)ccc1O [Diflunisal],0.0833
